Among the data in PubChem BioAssay (NCATS) are Potency values, retold here.

Results filed as inconclusive are left out. A call without a number means that no potency is given here. Active and inactive are the calls of the source. The call rests on the fitted dose curve; in most records, active means well fitted inhibition curve with a large enough effect; inconclusive means small, poorly fitted or top-dose-only effect; inactive means no such curve, though single readings can be large or run the other way.

This experiment addresses Retinaldehyde dehydrogenase 3 (Homo sapiens) (UniProt P47895). Kind of experiment: qHTS for Inhibitors of the Aldehyde Dehydrogenase Family (ALDH1A3) Primary screen (AID 2061315). To be noted: ALDH inhibition qHTS; series mostly up to 56 µM.
For the compound `COc1ccccc1CN[C@H]1CCCN[C@H]1c1ccccc1`, the Potency entry is “inactive”. With `COc1cnc(-n2cnc(C)n2)c2[nH]cc(C(=O)C(=O)N3CCN(C(=O)c4ccccc4)CC3)c12`, the Potency entry is “inactive”. Take `N#CC(c1ccnc(OCc2ccc(CN3CCOCC3)cc2)n1)c1nc2ccccc2s1` (stereo not drawn): the Potency entry is “inactive”. For `COc1cc(Br)c(S(=O)(=O)Nc2ccc(C(F)(F)F)c(O[C@@H]3CCN(C)C3)c2)cc1OC` the value was “inactive”; for `Oc1ccc([C@H]2COc3cc(O)ccc3C2)cc1`, “inactive”. As to `Cc1onc(-c2ccccc2)c1C(=O)N1CCN(c2ccc([N+](=O)[O-])cc2Cl)CC1`, the Potency entry is “inactive”. For `CCCCC(=O)N1c2ccccc2NC2=C(C(=O)CCC2)C1c1ccccc1Cl` (stereo not drawn), the Potency result is “inactive”.

As to `CO[C@H]1C=CO[C@@]2(C)Oc3c(C)c(O)c4c(O)c(c5c(c4c3C2=O)NC2(CCN(CC(C)C)CC2)N=5)=NC(=O)C(C)=CC=C[C@H](C)[C@H](O)[C@@H](C)[C@@H](O)[C@@H](C)[C@H](OC(C)=O)[C@H]1C`, the Potency entry was “inactive”. With `CN(C)CCCNc1nc(CN2CCN(C(c3ccc(Cl)cc3)c3ccc(Cl)cc3)CC2)nc2ccccc12`, the Potency entry was “inactive”. Consider `CCCCNc1nc(N)c2[nH]c(=O)n(Cc3ccc(OCCN(C)C)nc3)c2n1`, for which the Potency result is “inactive”. Then `Cc1oc2nc3c(c(NC(=O)CN4CCCC4=O)c2c1C)CCCC3`, with “inactive”. Then `CN[C@H](CNC(=O)N1CCC[C@@H]([C@@H](OCCNC(=O)OC)c2cccc(Cl)c2)C1)C[C@H]1CCCOC1`, with “inactive”; and `CCO[C@H]1CN(C2CCC(O)(c3ccc4c(c3)OCO4)CC2)C[C@@H]1NC(=O)CNC(=O)c1cccc(C(F)(F)F)c1` (stereo partly drawn), with “inactive”.
